NADH coupling: inhibition of NAD/NADH coupling enzymes, library profiling; 65,000 tested, 0.02% active; coupled PK/LDH NADH assays, four targets; IC50, µM (highest dose often 10 µM), for inactives: at the highest dose inhibition; AID 774;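 active = single-dose screening hits from any of four coupled enzyme assays that gave an IC50 when retested across doses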;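 note: the DPM-DC format reads NADH fluorescence rather than 340 nm absorbance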
Hsp90 block: displaces geldanamycin probe from tumor Hsp90. P07900. NCI-N417 lysate Hsp90, Cy3B-geldanamycin FP displacement. inhibition, % at 30 µM. 64,000 tested, 0.35% active;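 active = inhibition above 50%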;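 note: 0% = tracer plus lysate wells and 100% = tracer alone without lysate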
Autofluor 339: intrinsic fluorescence of library compounds, ex339/em460 – biochemical, MLSMR library, data from DPM-DC assay, artefact control, profiling panel; compound autofluorescence, ex339/em460 nm, NADH buffer; active compounds read high; 1 = no-compound wells, NADH background; fluorescence fold increase at 10 µM; 65,000 tested, 5.5% active;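 active = at 10 µM, mean starting fluorescence two-fold or more over control wells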;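 note: signal is the first read of a kinetic run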
Cdc25B block: human M-phase inducer phosphatase 2 inhibition | inhibition, %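 (compounds tested at 10 µM final in the well)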 | P30305 | 65,000 tested, 0.1% active | recombinant Cdc25B, OMFP fluorescence Ex485/Em525; in the data active = inhibition above about 50%
Abs 340nm: absorbance at 340 nm; 65,000 tested, under 10 active; fold change at 10 µM; compound absorbance at 340 nm, fold over control;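 active = at 10 µM dose, initial 340 nm absorbance at least 2 fold that of control wells; inactive = change under 2 fold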;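 note: initial absorbance extrapolated from kinetic A340 decline of NADH oxidation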
MKP-1 inh: inhibitors of human MKP-1 phosphatase; recombinant MKP-1, OMFP hydrolysis fluorescence; inhibition, %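 (compounds tested at a single concentration somewhere between 10 and 100 µM)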; 65,000 tested, 0.15% active; AID 374;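 active = inhibition above about 50%, limit read from the data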;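 note: 0% = DMSO max control wells and 100% = wells with enzyme stopped by NaOH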
Target sequence (P28562 whole entry, looked up): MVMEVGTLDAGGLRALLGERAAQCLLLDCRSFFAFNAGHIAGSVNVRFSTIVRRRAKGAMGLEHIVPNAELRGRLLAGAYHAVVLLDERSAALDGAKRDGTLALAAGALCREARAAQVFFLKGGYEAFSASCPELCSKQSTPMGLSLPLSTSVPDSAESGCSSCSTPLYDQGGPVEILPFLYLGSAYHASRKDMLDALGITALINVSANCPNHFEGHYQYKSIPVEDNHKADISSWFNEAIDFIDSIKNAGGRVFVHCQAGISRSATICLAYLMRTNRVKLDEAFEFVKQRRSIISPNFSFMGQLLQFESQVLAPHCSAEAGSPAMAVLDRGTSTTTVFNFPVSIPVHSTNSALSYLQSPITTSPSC
Starred values were filed as active, the others as inactive; / = not tested or not shown. Most compounds without a hit are left out; they make up all but 5.7% or so of the library.

SMILES	NADH coupling	Hsp90 block	Autofluor 339	Cdc25B block	Abs 340nm	MKP-1 inh
COC(=O)c1sccc1NS(=O)(=O)c1ccc(OC)cc1	6%	-2	1.1	-5	1.1	2
CC(=O)c1ccc(-c2nc3ccccc3n2C)o1	3%	-2	3*	-17	1.1	-10
O=c1[nH]c2ccccc2nc1C(F)(F)C(F)F	5%	-3	2.1*	1	1.1	10
Cc1onc(-c2ccccc2)c1C(=O)Nc1ccc2c(C)cc(=O)oc2c1	3%	/	2.2*	-5	1.1	13
CC(=O)[C@]1(O)Cc2c(O)c3c(c(O)c2[C@@H](O[C@H]2C[C@H](N)[C@H](O)[C@H](C)O2)C1)C(=O)c1ccccc1C3=O	/	156*	/	/	/	/
CCN(Cc1ccncc1)C(=O)C(CO)c1ccccc1 (configuration not stated)	/	1	/	/	/	/
CCOC(=O)C1CCN(C(=O)CN(c2cc(OC)ccc2OC)S(=O)(=O)c2ccccc2)CC1	3%	-2	1.1	-10	1	3
CCOC(=O)N1CCN(C(=O)c2cnn3c(C)c(Cc4ccc(C)cc4)c(C)nc23)CC1	9%	2	4.1*	0	1	37
CCS(=O)(=O)C(=C1NCCO1)S(=O)(=O)CC	1%	0	1.1	-5	1.1	6
Cc1noc(C)c1C(=O)Nc1nnc(-c2ccccc2)s1	4%	-3	1.2	-7	1.1	4
CCC(=O)c1cc(F)c(N2CCN(C(=O)Cc3ccccc3)CC2)cc1C	3%	-4	1.1	-15	1.1	-5
O=C(O)CCc1ccc(-c2ccccc2)n1Cc1ccco1	7%	-10	1.3	12	1	28
O=C(Nc1ccccc1)c1ccccc1O	13%	1	2.1*	-11	1.1	6
Cc1noc(C)c1CSc1nc2sc(C)c(C)c2c(=O)n1C1CCCC1	5%	-3	0.97	-12	1	15
Cc1ccc2nsnc2c1S(=O)(=O)N(Cc1cc2cccc(C)c2[nH]c1=O)CC1CCCO1 (configuration not stated)	1%	-2	1.1	-16	1	22
CSc1ccc(C2Nc3ccccc3-c3cc(C)nn32)cc1 (configuration not stated)	6%	-1	2*	-8	0.98	22
CCc1nnc(NS(=O)(=O)c2ccc(N3C(=O)C4CC=C(Cl)CC4C3=O)cc2)s1 (configuration not stated)	4%	-10	1.1	-3	1	16
Nc1ccc2oc3ncccc3c(=O)c2c1	1%	-3	1.1	-10	1	-20
Cc1cc(NCC2CCCO2)n2c(nc3ccccc32)c1C#N (configuration not stated)	2%	-2	2.5*	-1	1	-13
Cc1ccc2c(c1)c1ncnc(N3CCN(c4ccccc4)CC3)c1n2C	2%	-8	1.9	1	1	-1
CCOc1ccc2[nH]c(=O)c(CN(Cc3cccs3)Cc3nnnn3C(C)(C)CC)cc2c1	15%	-3	2.6*	-5	1	25
CC1(C)Cc2c(C#N)c(N3CCN(C(=O)c4ccco4)CC3)nc(Cc3ccccc3)c2CO1	11%	-4	2.2*	0	1	-36
C[C@@H]1C(=O)NC2=Nc3cccc(Cl)c3CN21	/	2	/	/	/	/
CC1CN(S(=O)(=O)c2ccc(C(=O)Nc3nnc(-c4ccc5c(c4)CCCC5)o3)cc2)CC(C)O1 (configuration not stated)	0%	-2	2.1*	5	1.1	17
COC(=O)c1ccccc1NS(=O)(=O)c1ccc2c3c(cccc13)C(=O)N2	16%	-1	2.8*	-5	1	44
SMILES	NADH coupling	Hsp90 block	Autofluor 339	Cdc25B block	Abs 340nm	MKP-1 inh
O=S(=O)(Nc1nc(CN2CCOCC2)nc2sc3c(c12)CCCC3)c1cc(F)ccc1F	6%	-7	1.3	-4	1	32
O=C(COc1cc(Cl)ccc1Cl)Nc1nnc(CC(=O)N2CCOCC2)s1	4%	-4	1.1	0	1	17
N#Cc1nc(-c2ccc(OCc3ccccc3)cc2)oc1NCCCn1ccnc1	14%	-3	4*	-7	1	3
COC(=O)C1=CN(C)C=C(C(=O)OC)C1c1ccccc1Cl	8%	1	3.9*	-2	1.1	1
COc1ccc(C(=O)Nc2ccc3oc(-c4cccc(F)c4)nc3c2)cc1OC	10%	0	2.1*	-1	1.1	20
O=C(NC12CC3CC(CC(C3)C1)C2)c1cc2nc(-c3ccco3)cc(C(F)(F)F)n2n1	13%	-4	2.9*	3	1	15
CC(C)Cc1nc(N2CCN(C(=O)c3ccco3)CC2)c(C#N)c2c1CCC2	5%	-2	1.7	17	1	-7
Cc1ccc(P(=Nc2ccccc2)(N2CCOCC2)N2CCOCC2)o1	8%	1	1.1	-1	1	-10
O=C(CSc1ncn[nH]1)Nc1ccc(Cl)c(Cl)c1	7%	-2	1.1	-12	1	-2
COc1cccc(NC(=O)N2CCN(Cc3nc4ccccc4c(=O)[nH]3)CC2)c1	3%	1	1	-11	1	5
CCOc1ccc(CCNC(=O)C2CCCN(C(=O)N(C)C)C2)cc1OCC (configuration not stated)	7%	1	1	-14	0.98	14
O=C(O)CCCCCC[C@H]1C(=O)NC(=O)N1CC[C@@H](O)C1CCCCC1	/	2	/	/	/	/
CC(=O)C(Sc1nc(-c2ccc(F)cc2)nc2c1c(=O)n(C)c(=O)n2C)C(C)=O	2%	1	1	3	1.1	11
O=C1C2CC=CCC2C(=O)N1c1ccc(Cc2ccncc2)cc1 (configuration not stated)	4%	1	1	-2	0.99	6
CC1Cc2cc(C3(O)C(=O)c4ccccc4C3=O)ccc2N1 (configuration not stated)	3%	-2	1.1	-9	0.99	1
Clc1ccc(OCc2cn3cccnc3n2)c2ncccc12	7%	-3	2.1*	-2	1	25
Cc1ccc2nc3c(cc2c1)CN(Cc1ccco1)C(=NCC1CCCO1)S3 (configuration not stated)	2%	-1	1.1	-10	1	4
CCOC(=O)C1CCCN(CC(=O)Nc2c(C(=O)OC)[nH]c3ccc(C)cc23)C1 (configuration not stated)	12%	-6	2.6*	4	1.1	0
O=C1CSC(c2nn(-c3ccccc3)cc2-c2cc3ccccc3oc2=O)N1Cc1ccco1 (configuration not stated)	11%	/	2.3*	-12	1.1	8
Cc1cc(C)c2nc(-c3ccccn3)cc(C(=O)NCc3ccco3)c2c1	4%	-8	3.6*	3	1.1	15
Cc1ccc(C(=O)NCCCN2CCOCC2)cc1N1CCCC1=O	4%	-4	1.1	5	1	7
CC(C(=O)N1c2ccc(F)cc2CCC1C)N1C(=O)c2ccccc2C1=O (configuration not stated)	4%	-4	1	-10	0.99	2

Screening data deposited in PubChem by several laboratories.
